From PubChem BioAssay (NCI)
About 79,000 compounds went through this panel and 15% of them were active in at least one assay; those are over-represented in the sample as a whole. Values without a mark were called inactive. Activity calls are given as the source filed them. Rule as the data show it: active = growth inhibition above about 70%; inactive = the rest.

Legend:
[1] = NCI Yeast Anticancer Drug Screen. Data for the mec2-1 strain (AID 157); details: S. cerevisiae mec2-1 strain, hits give high values
How it was run: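 Yeast mec2-1 mutant treated with compound. Readout: growth inhibition vs vehicle controls.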

[2] = NCI Yeast Anticancer Drug Screen. Data for the rad14 strain (AID 159);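 also: 0% = growth of vehicle-treated control cultures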; details: S. cerevisiae rad14 strain growth inhibition, hits give high values
How it was run: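 Vehicle-treated cultures served as the baseline for growth inhibition of a DNA repair-mutant yeast strain exposed to each compound.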

[3] = NCI Yeast Anticancer Drug Screen. Data for the sgs1 mgt1 strain (AID 161);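 also: 0% = growth of cultures given vehicle only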; details: S. cerevisiae sgs1 mgt1 strain, hits give high values
How it was run: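 Mutant yeast exposed to compound; growth scored against vehicle-only wells.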

[4] = NCI Yeast Anticancer Drug Screen. Data for the CLN2oe strain (AID 163);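 also: 0% = growth of vehicle-only control cultures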; details: S. cerevisiae CLN2oe strain, hits give high values
How it was run: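 Read-out: yeast growth inhibition, expressed relative to vehicle-only controls. The strain bears an engineered cell-cycle alteration.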

[5] = NCI Yeast Anticancer Drug Screen. Data for the cln2 rad14 strain (AID 165);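 also: 0% = growth equal to vehicle treated cultures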; details: S. cerevisiae cln2 rad14 strain, hits give high values
How it was run: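 cln2 rad14 yeast strain; compound exposure; growth inhibition read vs vehicle controls.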

[6] = NCI Yeast Anticancer Drug Screen. Data for the bub3 strain (AID 167); details: S. cerevisiae bub3 mutant strain, hits give high values
How it was run: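 Inhibition values come from growth of compound-treated mutant yeast normalised to vehicle-treated controls.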

[7] = NCI Yeast Anticancer Drug Screen. Data for the wt2 strain (AID 169);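 also: 0% = growth of vehicle-treated yeast cultures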; details: S. cerevisiae wt2 strain growth inhibition, hits give high values
How it was run: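 Read-out: growth inhibition versus vehicle-treated control cultures after compound exposure of the yeast strain.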

[8] = NCI Yeast Anticancer Drug Screen. Data for the sgs1 strain (AID 173);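 also: 0% = growth of vehicle-only control cultures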; details: S. cerevisiae sgs1 mutant, hits give high values
How it was run: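 Read-out: yeast growth inhibition relative to vehicle controls, following compound exposure of a strain with a defined DNA repair/cell cycle alteration.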

[9] = NCI Yeast Anticancer Drug Screen. Data for the mlh1 rad18 strain (AID 175); details: S. cerevisiae mlh1 rad18 strain growth inhibition, hits give high values
How it was run: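 Yeast w/ defined DNA-repair lesions; compound exposure; growth vs vehicle controls → % inhibition.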

[10] = NCI Yeast Anticancer Drug Screen. Data for the rad18 strain (AID 177); details: S. cerevisiae rad18 mutant growth inhibition, hits give high values
How it was run: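 Readout: growth inhibition vs vehicle controls. Cells: genetically altered yeast strain, DNA repair defect.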

[11] = at 5.0 µM (retest, dose inferred, filed as 0.5)
[12] = at 50.0 µM (retest, dose inferred, filed as 5.0)

Question: With `CS(=O)(=O)OCCN(CCOS(C)(=O)=O)c1ccc(C=O)cc1` as the compound, how does the growth inhibition [1, 11] read?
Answer: The growth inhibition was 29%.

Question: What about the growth inhibition ([1]; at 11.0 µM) of the same compound?
Answer: Its growth inhibition is 43%.

Question: What about the growth inhibition ([1]; at 33.0 µM) of the same compound?
Answer: The growth inhibition was 75% (active).

Question: What about the growth inhibition [1, 12] of the same compound?
Answer: Its growth inhibition is 88% (active).

Question: What about the growth inhibition ([1]; at 50.0 µM) of the same compound?
Answer: Its growth inhibition is 83.6% (active).

Question: What about the growth inhibition ([1]; at 100.0 µM) of the same compound?
Answer: Its growth inhibition is 90% (active).

Question: What about the growth inhibition ([2]; at 1.2 µM) of the same compound?
Answer: The growth inhibition was 22%.

Question: What about the growth inhibition ([2]; at 3.7 µM) of the same compound?
Answer: Its growth inhibition is 36%.

Question: What about the growth inhibition ([2]; at 11.0 µM) of the same compound?
Answer: The growth inhibition was 63%.

Question: What about the growth inhibition ([2]; at 33.0 µM) of the same compound?
Answer: The growth inhibition was 82% (active).

Question: What about the growth inhibition ([2]; at 100.0 µM) of the same compound?
Answer: Its growth inhibition is 91% (active).

Question: What about the growth inhibition [3, 11] of the same compound?
Answer: The growth inhibition was 26%.

Question: And the growth inhibition [3, 12]?
Answer: Its growth inhibition is 80% (active).

Question: And the growth inhibition ([3]; at 50.0 µM)?
Answer: The growth inhibition was 79.4% (active).

Question: What about the growth inhibition ([4]; at 1.2 µM) of the same compound?
Answer: The growth inhibition was -10%.

Question: And the growth inhibition ([4]; at 3.7 µM)?
Answer: The growth inhibition was -1%.

Question: What about the growth inhibition ([4]; at 11.0 µM) of the same compound?
Answer: Its growth inhibition is 15%.

Question: And the growth inhibition ([4]; at 33.0 µM)?
Answer: The growth inhibition was 35%.

Question: And the growth inhibition ([4]; at 100.0 µM)?
Answer: The growth inhibition was 65%.

Question: What about the growth inhibition [5, 11] of the same compound?
Answer: The growth inhibition was 8%.

Question: And the growth inhibition [5, 12]?
Answer: The growth inhibition was 74% (active).

Question: And the growth inhibition ([5]; at 50.0 µM)?
Answer: Its growth inhibition is 65.2%.

Question: What about the growth inhibition ([6]; at 1.2 µM) of the same compound?
Answer: The growth inhibition was -6%.

Question: And the growth inhibition ([6]; at 3.7 µM)?
Answer: The growth inhibition was -3%.

Question: What about the growth inhibition [6, 11] of the same compound?
Answer: The growth inhibition was -8%.

Question: And the growth inhibition ([6]; at 11.0 µM)?
Answer: Its growth inhibition is 10%.

Question: What about the growth inhibition ([6]; at 33.0 µM) of the same compound?
Answer: The growth inhibition was 38%.

Question: What about the growth inhibition [6, 12] of the same compound?
Answer: Its growth inhibition is 37%.

Question: What about the growth inhibition ([6]; at 50.0 µM) of the same compound?
Answer: Its growth inhibition is 73.2% (active).

Question: What about the growth inhibition ([6]; at 100.0 µM) of the same compound?
Answer: Its growth inhibition is 72% (active).

Question: And the growth inhibition ([7]; at 1.2 µM)?
Answer: The growth inhibition was -1%.

Question: What about the growth inhibition ([7]; at 3.7 µM) of the same compound?
Answer: The growth inhibition was 12%.

Question: What about the growth inhibition ([7]; at 11.0 µM) of the same compound?
Answer: Its growth inhibition is 18%.

Question: And the growth inhibition ([7]; at 33.0 µM)?
Answer: The growth inhibition was 43%.

Question: What about the growth inhibition ([7]; at 100.0 µM) of the same compound?
Answer: The growth inhibition was 85% (active).

Question: What about the growth inhibition ([8]; at 1.2 µM) of the same compound?
Answer: Its growth inhibition is 15%.

Question: What about the growth inhibition ([8]; at 3.7 µM) of the same compound?
Answer: Its growth inhibition is 35%.

Question: What about the growth inhibition ([8]; at 11.0 µM) of the same compound?
Answer: Its growth inhibition is 58%.

Question: What about the growth inhibition ([8]; at 33.0 µM) of the same compound?
Answer: Its growth inhibition is 80% (active).

Question: What about the growth inhibition ([8]; at 100.0 µM) of the same compound?
Answer: The growth inhibition was 89% (active).

Question: What about the growth inhibition [9, 11] of the same compound?
Answer: Its growth inhibition is 76% (active).

Question: What about the growth inhibition [9, 12] of the same compound?
Answer: The growth inhibition was 95% (active).

Question: What about the growth inhibition ([9]; at 50.0 µM) of the same compound?
Answer: The growth inhibition was 91% (active).

Question: What about the growth inhibition ([10]; at 1.2 µM) of the same compound?
Answer: The growth inhibition was 85% (active).

Question: What about the growth inhibition ([10]; at 3.7 µM) of the same compound?
Answer: The growth inhibition was 92% (active).

Question: What about the growth inhibition ([10]; at 11.0 µM) of the same compound?
Answer: The growth inhibition was 95% (active).

Question: And the growth inhibition ([10]; at 33.0 µM)?
Answer: The growth inhibition was 96% (active).

Question: What about the growth inhibition ([10]; at 100.0 µM) of the same compound?
Answer: Its growth inhibition is 96% (active).
